Only some compounds are listed: those with a hit (about 19% of all), similar ones and a draw of the others.
IL1B secr inh = inhibitors of inflammasome signaling (IL-1 beta secretion) | THP-1 LPS/ATP IL-1B secretion, AlphaLISA, 16 h; hits give low values | activity change, % at 57.5 µM | 360,000 compounds, 4.7% hits | AID 743279; in the data active = activity change below about -50%; inconclusive = mostly about -30% to -49%
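Secreted IL-1B measured by AlphaLISA bead assay after 16 h compound exposure of THP-1 cells; compounds (final up to 57.5 uM) added 1 h before LPS (250 ng/mL) and ATP (1.25 mM) stimulation; lower signal means less secretion.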
DT40 TDP1 no CPT = qHTS for Inhibitors of human tyrosyl-DNA phosphodiesterase 1 (TDP1): qHTS in cells in absence of CPT. Potency, µM (titrated, usually from 46.2 µM), for the others: at the top dose activity change, negative = growth inhibition, actives largely listed as inhibitors. DT40 Tdp1-/- hTDP1 cells, no CPT, ATP luminescence, 48 h. 420,000 compounds, 15% hits; also: potency is read from the fitted curve at half-maximal effect; nearly all actives have a fitted effect of over 55% in size
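Cells were dispensed at 400 per well, compounds added by pin tool, plates incubated ≥48 hr at 37 °C, then CellTiter-Glo added for 30 min at room temperature before luminescence reading. Line: DT40 Tdp1-/- complemented with hTDP1; camptothecin omitted.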
HT1080NT lethal = kills 2HG-producing HT-1080-NT fibrosarcoma cells; Potency, µM (highest dose often 46.1 µM), without a hit: at the highest dose activity, negative = less viability, hits mostly cytotoxic; HT-1080-NT fibrosarcoma viability, CellTiter-Glo ATP luminescence, 48 h; 360,000 compounds, 1.6% hits; AID 686970;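 also: NT is the 2HG producing partner of a matched IDH1 knockdown line; potency is read from the fitted curve at half-maximal effect; 0% = DMSO-treated cells and -100% = media-only wells without cells; nearly all actives have a fitted effect of over 55% in size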
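HT-1080-NT fibrosarcoma cells (2HG-overproducing), 750 cells/well in RPMI with 5% FBS, dosed after 2 h and incubated 48 h at 37C. CellTiter-Glo luminescence normalized to DMSO and no-cell wells; concentration-response curves fitted and classed.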
HT1080 IDH1KD tx = HT-1080 IDH1 knockdown cell toxicity (counter line). 360,000 compounds, 2% hits. Potency, µM (top dose mostly 46.1 µM), without a hit: at the highest dose activity, negative = toxicity, usual class: cytotoxic. AID 686971. HT-1080 IDH1 knockdown viability, ATP luminescence, 48 h;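 also: potency is read from the fitted curve at half-maximal effect; 0% = DMSO wells and -100% = cell-free medium wells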
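Viability of IDH1-knockdown HT-1080 fibrosarcoma cells was assessed by CellTiter-Glo after 48 h at 37 °C with titrated compound; concentration-effect curves were classified by fit quality and response size.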
ELG1 repair inh = blocks ELG1-dependent DNA repair in HEK293T cells; HEK293T ELG1-luciferase reporter, luminescence, 16 h; DNA damage induced by 5-fluorouridine; Potency, µM (doses to about 46.1 µM), for the others: top-dose activity change, negative = inhibition, most hits filed as inhibitors; 330,000 compounds, 2.3% hits; also: potency is read from the fitted curve at half-maximal effect; nearly all actives have a fitted effect of over 55% in size
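Reporter activity after DNA damage by 5-fluorouridine is monitored. Compound-treated cells incubate 16 hr at 37 °C, then ONE-Glo is added for 30 min before luminescence reading.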
TDP1 cell CPT = DT40-hTDP1 cell growth loss with CPT. chicken DT40 Tdp1-/-;hTDP1 cells + 20 nM CPT, ATP luminescence, 48 h. Potency, µM (top dose mostly 46.2 µM), inactives show at the top dose activity change, negative = growth inhibition, hits mostly inhibitors. 420,000 compounds, 12% hits; also: potency is read from the fitted curve at half-maximal effect; nearly all actives have a fitted effect of over 55% in size
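Chicken DT40 Tdp1-/- cells complemented with human TDP1, 400 cells/well, exposed to compounds plus 20 nM camptothecin for at least 48 h at 37 C; viability read as ATP content by CellTiter-Glo luminescence.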
* marks the source's active call; other numbers are inactive results; ? = inconclusive; . = not tested or not shown; [ ] = remark or other dose. Unless noted, calls follow the shape of the dose curve; as a rule, active = well fitted curve in the direction sought with a large enough effect; inconclusive = small, poorly fitted or top-dose-only effect, or another doubt; inactive = no such curve, though single readings can be large; an effect the other way counts as inactive or inconclusive. Unless noted, % is scaled to controls: 0 for no effect and ±100 for the full control effect.

SMILES	IL1B secr inh	DT40 TDP1 no CPT	HT1080NT lethal	HT1080 IDH1KD tx	ELG1 repair inh	TDP1 cell CPT
CN(C)S(=O)(=O)c1cccc(C(=O)N(Cc2ccc(F)cc2)Cc2ccco2)c1	-10	?	-11%	-9%	?	?
CC(C)NC(=O)N[C@H]1CC[C@H](CC(=O)NCc2ccc(Oc3ccccc3)cc2)O[C@@H]1CO	26	?	-8%	-4%	.	?
COc1cccc(C(=O)Nc2ccc(NC(=O)C3C4C=CC(C4)C3C(=O)O)cc2)c1 (stereo not given)	13	?	-3%	-30%	?	-22%
COc1ccc(CC(N)c2csc(NC(=O)c3cccs3)n2)cc1 (stereo not given)	-19	23µM*	-27%	-21%	.	18µM*
CC(C)c1nc2oc3c(NCC4CCCO4)ncnc3c2c2c1COC(C)(C)C2 (stereo not given)	0	15µM*	1%	-2%	13%	?
CCOc1cc(CNc2ccc(O)cc2)cc(Br)c1OCc1ccccc1	.	16µM*	.	.	.	23µM*
Cc1ccc(Cl)cc1NC(=O)C(C)n1nc(-c2ccccc2)ccc1=O (stereo not given)	.	-20%	.	.	.	?
N#Cc1cnn(-c2ccccc2)c1NC(=O)CN1CCN(c2ccccc2)CC1	37	23µM*	22%	16%	-6%	?
CCOc1ccc(C(=O)NCC(c2cccs2)N(C)C)cc1 (stereo not given)	10	-19%	0%	9%	1%	?
COc1cccc(/C=N/NC(=O)CNC(=O)/C=C\c2ccccc2)c1O	37	2.1µM*	-3%	22%	0%	?
O=[N+]([O-])c1ccc(Oc2ccc(S(=O)(=O)N3CCCCC3)cc2)cc1	-7	15µM*	1%	8%	7%	16µM*
COc1ccc(OCC(O)CNS(=O)(=O)c2cccc(Cl)c2)cc1 (stereo not given)	-5	?	-6%	-14%	12%	?
COc1ccccc1C(=O)Nc1cccc(C(=O)OCc2cc(=O)n3cc(C)sc3n2)c1	.	-20%	.	.	.	-8%
Cc1nn(C)c(C)c1CN(C)S(=O)(=O)c1ccc(F)cc1	28	21µM*	-13%	?	?	?
Cc1noc(C)c1COc1ccccc1C(=O)N1CCN(S(=O)(=O)c2ccc(C(C)C)cc2)CC1	-17	16µM*	-4%	0%	.	?
CC1CCN(CCCNC(=O)C2CCCN(c3ncnc4c3nc3n4CCCCC3)C2)CC1 (stereo not given)	-5	-14%	-2%	3%	22%	-5%
CC1CCc2c(sc(NC(=O)c3cccs3)c2C(=O)O)C1 (stereo not given)	?	?	?	?	38%	?
CC1(C(=O)NS(=O)(=O)C2CC2)CCCN(C(=O)c2ccccc2)C1 (stereo not given)	3	2.1µM*	4%	7%	.	5.2µM*
CCC12CCCN3CCC4(C(=C(C(=O)OC)C1)Nc1ccccc14)C32 (stereo not given)	26	16µM*	0%	1%	?	16µM*
COc1cc(CNCCc2ccccc2)cc(Cl)c1OCc1ccccc1	-104*	?	13µM*	?	-21%	?
COc1ccc(Nc2c3ccccc3nc3ccccc23)cc1	-98*	?	9.2µM*	12µM*	?	?
COc1ccc(C2=C(C)C(=O)N(Cc3ccc(C(=O)Nc4ccc(C)c(C)c4)cc3)S2(=O)=O)cc1	.	?	.	.	.	-22%
CCC(CC)C(=O)N(C)c1c(C)nc2c(OCCC3CCCCC3)cccn12	?	5.2µM*	-12%	-21%	.	7.3µM*
COC(=O)c1oc2ccc(OC)cc2c1N	-12	-24%	10%	-4%	?	-19%
O=C(NC(=S)NC1CCCCCCCCCCC1)c1cccnc1	30	15µM*	-1%	0%	19%	?
SMILES	IL1B secr inh	DT40 TDP1 no CPT	HT1080NT lethal	HT1080 IDH1KD tx	ELG1 repair inh	TDP1 cell CPT
CCN(Cc1ccccc1)Cc1c(O)ccc2c(=O)c(-c3ccccc3Cl)c(C(F)(F)F)oc12	.	?	.	.	.	18µM*
Cc1cc(C)cc(N2C(=O)CC(Cn3nc(C)cc3C)C2=O)c1 (stereo not given)	3	-19%	12%	10%	3%	?
CC(=O)c1c(C)[nH]c(C(=O)CN2CCN(S(=O)(=O)c3ccc(C(C)C)cc3)CC2)c1C	2	10µM*	-6%	-10%	?	15µM*
COc1ccc(N(CC(=O)N2CCN(C)CC2)S(=O)(=O)c2ccccc2)cc1	14	9%	-5%	-3%	19%	3%
CCn1c(=NC(=O)c2cccc(N3C(=O)CCC3=O)c2)sc2c(OC)ccc(OC)c21	1	18µM*	-3%	0%	6%	-25%
CCOc1ccccc1C(=O)N(Cc1ccco1)Cc1ccccc1F	.	21µM*	.	.	.	21µM*
Cc1ccc(NC(=O)Cn2c(C)cc(C)c(C#N)c2=O)cc1	.	-23%	.	.	.	3%
Cc1ccc(Nc2nnc(-c3ccc(C)c(S(=O)(=O)N4CCOCC4)c3)c3ccccc23)c(C)c1	.	16µM*	.	.	.	?
COc1ccccc1NC(=O)CN(c1ccc(C(C)C)cc1)S(=O)(=O)c1c(C)noc1C	.	23µM*	.	.	.	18µM*
COc1ccc(C(=O)NC2=C(C#N)CCC2)cc1OC	-9	-2%	0%	0%	-4%	-22%
COc1ccc(N2CCN(c3ccc4nnc(CCC(=O)Nc5ccc(C)cc5)n4n3)CC2)cc1	41	23µM*	-2%	0%	?	?
O=C(NC1CCSc2ccccc21)c1cccc([N+](=O)[O-])c1 (stereo not given)	?	-50%	-2%	0%	11%	?
CCOc1ccc(OCC)c(NC(=O)CN(c2ccc(OC)cc2)S(=O)(=O)c2c(C)noc2C)c1	24	?	-7%	-7%	1%	?
Cc1ccc2nc(-c3cccnc3)c(Nc3ccccc3C)n2c1	-52*	?	1%	1%	-32%	16µM*
Cc1sc2ncnc(N3CCC(C(=O)NNC(=O)COc4ccc(Cl)cc4)CC3)c2c1C	-13	?	-17%	-10%	.	?
